This is one part of a sample in which hits are shown more often than they occur.
CHX counter: Cycloheximide Counterscreen for Small Molecule Inhibitors of Shiga Toxin; cell reporter, cycloheximide protein synthesis inhibition counterscreen; max response, %; 12% of 300,000 active; AID 2314, 2010; in the data active means max response mostly above about 13%, no sharp cut-off; inactive means mostly below about 14%; further: read at 38.3 µM for the half of the compounds with a filed dose; 0% is about no effect
VACV Venus inh: qHTS for Stage-Specific Inhibitors of Vaccinia Orthopoxvirus: Venus Reporter Primary qHTS; 0.46% of 330,000 active; AID 720580, 2013; Vaccinia virus Venus reporter expression, fluorescence; Potency, µM (top dose mostly 36.5 µM), without a hit: at the highest dose activity change, negative = inhibition, most hits filed as inhibitors; calls by dose curve; tested in A549 cells; further: potency means the concentration at half of the fitted maximal effect; on the % scale 0 is the no-effect control and ±100 the full control effect; nearly all actives have a fitted effect of over 30% in size
Marburg entry inh: qHTS for inhibitors of binding or entry into cells for Marburg Virus. AID 540276, 2011. Potency, µM (series often up to 37.8 µM), for the others: at the highest dose activity change, negative = inhibition, actives largely listed as inhibitors. 1.8% of 300,000 active. Marburg virus pseudotyped entry inhibition, cell reporter; calls by dose curve; tested in HEK293 cells; further: potency means the concentration at half of the fitted maximal effect; on the % scale 0 is the no-effect control and ±100 the full control effect
Lassa entry inh: qHTS for Inhibitors of binding or entry into cells for Lassa Virus; Lassa virus pseudotype entry inhibition, cell reporter; Potency, µM (doses to about 37.9 µM), without a hit: at the top dose activity change, negative = inhibition, hits mostly inhibitors; 1.2% of 300,000 active; calls by dose curve; tested in HEK293 cells; further: potency means the concentration at half of the fitted maximal effect; on the % scale 0 is the no-effect control and ±100 the full control effect; nearly all actives have a fitted effect of over 50% in size
VACV mCherry inh: qHTS for Stage-Specific Inhibitors of Vaccinia Orthopoxvirus: mCherry Reporter Primary qHTS; Vaccinia virus mCherry reporter infection, fluorescence; Potency, µM (titrated, usually from 36.5 µM), for the others: at the top dose activity change, negative = inhibition, actives largely listed as inhibitors; 0.63% of 310,000 active; AID 720579, 2013; calls by dose curve; tested in A549 cells; further: potency means the concentration at half of the fitted maximal effect; on the % scale 0 is the no-effect control and ±100 the full control effect; nearly all actives have a fitted effect of over 35% in size
Shiga toxin inh: A qHTS for Small Molecule Inhibitors of Shiga Toxin; 9.2% of 290,000 active; inhibition, % at 38.7 µM; Vero cells, Shiga toxin protein synthesis inhibition reporter; AID 2315, 2010; in the data active means inhibition mostly above about 28%, no sharp cut-off; inactive means mostly below about 43%; further: 0% is about no effect
Starred values were filed as active, the others as inactive; i = inactive; u = inconclusive; x = no result shown; + = active, no number; [ ] = another dose, or the depositor's remark.

SMILES	CHX counter	VACV Venus inh	Marburg entry inh	Lassa entry inh	VACV mCherry inh	Shiga toxin inh
CS(=O)(=O)Nc1ccc(C2=NN(S(C)(=O)=O)C(c3ccccc3)C2)cc1 (stereo not given)	20	-9%	1%	7%	i	42*
COCc1c(C(=O)NC2CCCCCC2)cnn1-c1nccc(-c2cc(C)sc2C)n1	x	-6%	x	x	-12%	x
CC(=O)Nc1ccc(S(=O)(=O)Nc2nnc(CC(C)(C)C)s2)cc1	22*	-3%	-6%[46.1 µM]	-4%	-21%	76*
O=C(CSc1nncs1)Nc1ccc2c(c1)OCCO2	59*	-19%	10%	3%	x	58*
CCN(CC)CCCn1c(C)cc2c(c1=O)C(c1cccc(Cl)c1)C(C#N)=C(N)O2 (stereo not given)	-3	-9%	11µM*	u	x	1
COc1ccc(-n2nc(C(=O)NCC(=O)Nc3ccc(F)cc3)c3ccccc3c2=O)cc1	-2	-24%	24%[46.1 µM]	x	-4%	-8
COC(=O)[C@H]1C[C@@H](c2ccccc2)[C@H](C)C1(C)C	x	-1%	x	x	i	x
Cc1cc(Cl)ccc1OCc1nnc2n1CCCCC2	6	x	x	x	x	21
COC(=O)CC=C[C@@H](C)[C@H](NC(=O)OC)c1ccccc1Br	x	x	-29%[14.2 µM]	x	x	x
CN1N=C(C(=O)N2CCc3c([nH]c4ccccc34)C2c2ccccc2Cl)CCC1=O (stereo not given)	43*	2%	u	u	-8%	74*
O=C(Nc1sc2c(c1CN1CCOCC1)CCC2)c1ccc(F)cc1	-2	-11%	u	10%	i	28
Cc1ccc(CNC(=O)c2ccc(CSCc3c(F)cccc3Cl)o2)cc1	x	6%	x	u	-2%	x
Nc1cc(Cl)nc(N/N=C/c2c(O)ccc3ccccc23)n1	26*	u	u	u	28µM*	116*
O=C(NCc1nnc2n1CCN(Cc1cc(F)cc(F)c1)CC2)c1cccc(F)c1	x	-26%	x	x	u	x
CC(=O)Oc1ccccc1[C@@H]1OCCN1C(C)=O	x	x	2%	x	x	x
NS(=O)(=O)c1ccc(N2N=C(c3ccccc3)CC2c2cccc(Br)c2)cc1 (stereo not given)	x	-33%	x	x	u	x
C[C@@H]1CN([C@@H](C)CO)C(=O)c2cc(NC(=O)Nc3ccccc3)ccc2O[C@@H](C)CCCCO[C@H]1CN(C)C(=O)Nc1ccc(C(F)(F)F)cc1	x	-14%	x	x	-5%	x
CC(C)c1ccc(OCc2ccc(C(=O)N3CCCC3)o2)cc1	111*	-2%	10%[46.1 µM]	-28%[46.1 µM]	-7%	155*
CCC(=O)Nc1c(-c2ccc3ccccc3c2)nc2ccccn12	38*	x	x	x	x	50
O=S(=O)(c1ccc2nc(Nc3ccccc3)ccc2c1)N1CCCCC1	14*	-24%	u	-16%[46.1 µM]	-27%	26
COC(=O)N/N=C/c1c[nH]c2ccccc12	1	2%	22%	0%	-13%	10
COc1ccc(OCC(=O)NCCc2c[nH]c3ccccc23)cc1	1	-25%	-18%[46.1 µM]	-26%[46.1 µM]	-18%	2
C/C(=N\Nc1nc2ccccc2s1)c1cccs1	89*	-21%	u	6.5µM*	-23%	73*
O=C(CCN1C(=O)C2C3CCC(C3)C2C1=O)Nc1ccc(Br)cc1 (stereo not given)	12*	-14%	-10%	-4%	-13%	-38
Cc1cc(C)nc(SCC(=O)c2ccc(F)c(C)c2)n1	11*	x	x	x	x	22
SMILES	CHX counter	VACV Venus inh	Marburg entry inh	Lassa entry inh	VACV mCherry inh	Shiga toxin inh
Cn1nnnc1SCc1nnc(-c2ccc(Cl)cc2)o1	29*	2%	u	8%	-16%	56*
CCOC(=O)Cn1c(=O)n(-c2cccc(Cl)c2)c2nc(-c3ccccc3Cl)nc(C(N)=O)c21	x	-1%	x	26%[46.1 µM]	i	x
COc1ccc(-c2cc(=O)c3c(O)c(OC)c(O)cc3o2)cc1	37*	-25%	x	x	u	45*
O=C(/C=C/c1ccc(F)cc1)Nc1nc2ccccc2[nH]1	37*	x	18%	u	x	77*
COc1ccc(OC)c(NC(=O)CNC(=O)Cn2cnc3ccccc3c2=O)c1	-2	7%	0.71µM*	-4%	x	-3
COc1c(Cl)cnn(-c2ccc(Cl)c(Cl)c2)c1=O	17	-10%	u	3%[46.1 µM]	i	35
O=C(NCc1ccncc1)C(=O)NCC1OCCCN1S(=O)(=O)c1cc(F)ccc1F (stereo not given)	-3	-7%	1%	21%	-14%	-29
OCc1ccccc1O[C@H]1OC(CO)C(O)C(O)C1O (stereo not given in full)	x	-10%	x	x	-19%	x
COC(=O)N[C@@H](c1ccc2ccccc2c1)C(C(C)=O)C(=O)OC (stereo not given in full)	x	x	-16%[14.2 µM]	x	x	x
CCCCC(=O)NC(=S)Nc1ccc(NC(=O)C(C)C)c(OC)c1	7	u	3%	-5%	u	-16
O=C(Nc1cccc(-c2csc(Nc3ccc(Cl)cc3)n2)c1)c1cc([N+](=O)[O-])cc(C(F)(F)F)c1	4	u	x	x	u	4
CCOC(=O)c1ccc(-c2ccc(-c3cc(=O)oc4cc(OC)c(OC)c(OC)c34)cc2)cc1	7	-4%	x	x	10%	14
Cc1cc(Br)cn2cc(C(=O)O)nc12	-6	-3%	-3%[46.1 µM]	14%	-6%	-18
COc1cc(/C=N/NC(=O)c2sc(N)c(C#N)c2C)ccc1O	-5	u	4.5µM*	-7%	-6%[1.46 µM]	-7
COc1cccc(NC(=S)NN2C(C)CCCC2C)c1 (stereo not given)	-8	-9%	6%	0%	-12%	-15
CCN(CC)c1ccc2cc(-c3nnc(-c4ccncc4)o3)c(=O)oc2c1	28	x	3%	5%	x	+
CC(=O)COc1coc(CN2CCN(c3ccc(F)cc3)CC2)cc1=O	-1	x	x	x	x	-7
Cc1cccc(S(=O)(=O)c2c(N)n(/N=C/c3ccccc3)c3nc4ccccc4nc23)c1	-3	x	u	-13%	x	15
CN(c1ccc(C(=O)Nc2ccc3c(c2)OCCO3)cc1)S(C)(=O)=O	31*	-13%	u	-28%	i	59*
Clc1ccc(-c2nn3c(C4COc5ccccc5O4)nnc3s2)cc1 (stereo not given)	20*	x	4%	6.5µM*	x	-4
COc1cccc(CNC2CCCc3ccccc32)c1OC (stereo not given)	-5	-1%	u	-13%[46.1 µM]	-28%	-12
CCS(=O)(=O)N1CCCc2cc(C(=O)Nc3cccc(C(C)=O)c3)ccc21	x	-13%	1%[46.1 µM]	-1%[46.1 µM]	-2%	x
Cc1ccc(C(=O)NCC(=O)OCc2cc(=O)n3nc(C4CC4)sc3n2)cc1	x	-7%	x	1%[46.1 µM]	1%	x
Cc1nnc(NC(=O)CSc2nc3c([nH]c4ccccc43)c(=O)n2-c2ccc(Cl)cc2)s1	x	-26%	x	1%[46.1 µM]	u	x
CC(=O)N1c2c(cc(Br)cc2S(=O)(=O)Nc2ccc(OC(F)(F)F)cc2)CC1C (stereo not given)	x	-13%	-23%[46.1 µM]	4%[46.1 µM]	-3%	x
Cc1c(C(=O)NC2CCC(C)CC2)oc2ccccc12 (stereo not given)	46*	x	x	x	x	61*

Source: PubChem BioAssay (National Center for Advancing Translational Sciences (NCATS))
